Activity calls are given as the source filed them. The calls were made as follows: active = hit-call score of the fitted dose curve at least 0.9, where 1 is the maximum; inactive = score below 0.9.
Tests used:
[1] = BSK_CASM3C_Proliferation: Cell Proliferation Assessment in the BioMAP Diversity Plus: CASM3C Assay (AID 2283047); conditions: primary human coronary artery smooth muscle cells;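 also: sulforhodamine B total protein stain as relative cell number at 560 nm; sub-confluent cells exposed 48 h before staining; fitted both ways against DMSO so gain or loss of cell number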
[2] = read-out: Monokine induced gamma interferon (MIG), CXCL9 (gene 4283); assay: BSK_CASM3C_MIG: BioMAP Diversity Plus: CASM3C Assay for Monokine induced gamma interferon (MIG) Biomarker Activity (AID 2283048); conditions: primary human coronary artery smooth muscle cells; actives raise or lower the signal;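 also: MIG protein level measured by ELISA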
[3] = read-out: serum amyloid A (SAA), SAA1 (gene 6288); assay: BSK_CASM3C_SAA: BioMAP Diversity Plus: CASM3C Assay for serum amyloid A (SAA) Biomarker Activity (AID 2283049); conditions: primary human coronary artery smooth muscle cells; actives raise or lower the signal
[4] = BSK_CASM3C_SRB: Viability Assessment in the BioMAP Diversity Plus: CASM3C Assay (AID 2283050); conditions: primary human coronary artery smooth muscle cells;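 also: cells exposed to compound for 24 h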
[5] = read-out: Thrombomodulin, THBD (gene 7056); assay: BSK_CASM3C_Thrombomodulin: BioMAP Diversity Plus: CASM3C Assay for Thrombomodulin Biomarker Activity (AID 2283051); conditions: primary human coronary artery smooth muscle cells; actives raise or lower the signal;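 also: thrombomodulin protein level measured by ELISA 24 h after dosing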
[6] = read-out: Tissue Factor, F3 (gene 2152); assay: BSK_CASM3C_TissueFactor: BioMAP Diversity Plus: CASM3C Assay for Tissue Factor Biomarker Activity (AID 2283052); conditions: primary human coronary artery smooth muscle cells; actives raise or lower the signal;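 also: cell surface tissue factor protein level read by ELISA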
[7] = read-out: Interferon-gamma inducible Protein 10 (IP10), CXCL10 (gene 3627); assay: BSK_hDFCGF_IP10: BioMAP Diversity Plus: hDFCGF Assay for Interferon-gamma inducible Protein 10 (IP10) Biomarker Activity (AID 2283053); conditions: primary human foreskin fibroblasts; actives raise or lower the signal
Procedure, shortened: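 ELISA read-out of IP-10 (CXCL10) from primary human skin fibroblasts, 24 h after compound addition. Gain or loss of signal versus DMSO baseline, bidirectional curve fitting.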

[8] = read-out: Urokinase-type plasminogen activator receptor (uPAR), PLAUR (gene 5329); assay: BSK_CASM3C_uPAR: BioMAP Diversity Plus: CASM3C Assay for Urokinase-type plasminogen activator receptor (uPAR) Biomarker Activity (AID 2283054); conditions: primary human coronary artery smooth muscle cells; actives raise or lower the signal;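 also: cell-surface uPAR protein level quantified by ELISA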
[9] = read-out: Vascular cell adhesion molecule 1 (VCAM1), VCAM1 (gene 7412); assay: BSK_CASM3C_VCAM1: BioMAP Diversity Plus: CASM3C Assay for Vascular cell adhesion molecule 1 (VCAM1) Biomarker Activity (AID 2283055); conditions: primary human coronary artery smooth muscle cells; actives raise or lower the signal;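 also: VCAM-1 protein level quantified by ELISA on the cells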
[10] = read-out: Collagen III, COL3A1 (gene 1281); assay: BSK_hDFCGF_CollagenIII: BioMAP Diversity Plus: hDFCGF Assay for Collagen III Biomarker Activity (AID 2283056); conditions: primary human foreskin fibroblasts; actives raise or lower the signal
Procedure, shortened: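 Cells: human foreskin fibroblasts, primary. Dosing followed by 24 h incubation, then ELISA for collagen III. Both increases and decreases scored relative to DMSO.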

[11] = read-out: Epidermal growth factor receptor (EGFR), EGFR (gene 1956); assay: BSK_hDFCGF_EGFR: BioMAP Diversity Plus: hDFCGF Assay for Epidermal growth factor receptor (EGFR) Biomarker Activity (AID 2283057); conditions: primary human foreskin fibroblasts; actives raise or lower the signal
Procedure, shortened: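 ELISA readout of EGFR on human dermal fibroblasts (primary foreskin cells), 24 h post-dosing; bidirectional curve fit vs DMSO baseline, gain or loss of signal scored.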

[12] = read-out: Macrophage colony-stimulating factor (MCSF), CSF1 (gene 1435); assay: BSK_hDFCGF_MCSF: BioMAP Diversity Plus: hDFCGF Assay for Macrophage colony-stimulating factor (MCSF) Biomarker Activity (AID 2283060); conditions: primary human foreskin fibroblasts; actives raise or lower the signal
Procedure, shortened: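 M-CSF levels, determined by ELISA, are taken at 24 h after dosing human skin fibroblasts. Responses in either direction are fitted with DMSO serving as the baseline.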

[13] = BSK_hDFCGF_SRB: Viability Assessment in the BioMAP Diversity Plus: hDFCGF Assay (AID 2283061); conditions: primary human foreskin fibroblasts;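 also: cells exposed to compound for 24 h before the read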
Procedure, shortened: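 Cells were dosed with test chemical, cultured 24 h, fixed with 10% TCA, then stained with 0.1% SRB and read at 560 nm. The fibroblasts were human foreskin primary cells, and DMSO served as baseline.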

[14] = read-out: TIMP metallopeptidase inhibitor 1 (TIMP1), TIMP1 (gene 7076); assay: BSK_hDFCGF_TIMP1: BioMAP Diversity Plus: hDFCGF Assay for TIMP metallopeptidase inhibitor 1 (TIMP1) Biomarker Activity (AID 2283062); conditions: primary human foreskin fibroblasts; actives raise or lower the signal
Procedure, shortened: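 Fibroblasts from human foreskin are treated with test chemical and harvested at 24 h. TIMP-1 is quantified by ELISA, and gain or loss of signal is scored against DMSO.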

[15] = read-out: Monokine induced gamma interferon (MIG), CXCL9 (gene 4283); assay: BSK_hDFCGF_MIG: BioMAP Diversity Plus: hDFCGF Assay for Monokine induced gamma interferon (MIG) Biomarker Activity (AID 2283063); conditions: primary human foreskin fibroblasts; actives raise or lower the signal
Procedure, shortened: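 MIG signal, determined by ELISA, reflects 24 h chemical exposure of human skin primary fibroblasts. DMSO serves as negative control and baseline.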

[16] = read-out: Matrix Metallopeptidase 1 (MMP1), MMP1 (gene 4312); assay: BSK_hDFCGF_MMP1: BioMAP Diversity Plus: hDFCGF Assay for Matrix Metallopeptidase 1 (MMP1) Biomarker Activity (AID 2283064); conditions: primary human foreskin fibroblasts; actives raise or lower the signal
Procedure, shortened: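 MMP1 levels quantified by ELISA 24 h after dosing human dermal fibroblast cultures, with parallel SRB total-protein staining for overt cytotoxicity. Data fitted in both directions against DMSO baseline.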

[17] = read-out: Vascular cell adhesion molecule 1 (VCAM1), VCAM1 (gene 7412); assay: BSK_hDFCGF_VCAM1: BioMAP Diversity Plus: hDFCGF Assay for Vascular cell adhesion molecule 1 (VCAM1) Biomarker Activity (AID 2283065); conditions: primary human foreskin fibroblasts; actives raise or lower the signal;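 as to AC50: VCAM-1 protein level quantified by ELISA after 24 h chemical exposure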
Procedure, shortened: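 Cells are dosed, cultured for 24 h, then VCAM-1 is quantified by ELISA; signal increases and decreases are both fitted relative to DMSO.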

[18] = read-out: Plasminogen activator inhibitor-1 (PAI1), SERPINE1 (gene 5054); assay: BSK_hDFCGF_PAI1: BioMAP Diversity Plus: hDFCGF Assay for Plasminogen activator inhibitor-1 (PAI1) Biomarker Activity (AID 2283066); conditions: primary human foreskin fibroblasts; actives raise or lower the signal
Procedure, shortened: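 ELISA readout of PAI-1 from primary human skin fibroblast cultures, 24 h after compound addition. Gain or loss of signal was fitted bidirectionally against DMSO baseline.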

[19] = read-out: Intercellular Adhesion Molecule 1 (ICAM1), ICAM1 (gene 3383); assay: BSK_KF3CT_ICAM1: BioMAP Diversity Plus: KF3CT Assay for Intercellular Adhesion Molecule 1 (ICAM1) Biomarker Activity (AID 2283067); conditions: primary human keratinocytes with fibroblasts; actives raise or lower the signal
Procedure, shortened: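 Dose the keratinocyte/fibroblast co-culture, wait 24 h, measure ICAM-1 by ELISA, then fit increases or decreases against DMSO. Cytotoxicity is checked in parallel cultures by SRB total-protein staining.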

[20] = read-out: Interferon-gamma inducible Protein 10 (IP10), CXCL10 (gene 3627); assay: BSK_KF3CT_IP10: BioMAP Diversity Plus: KF3CT Assay for Interferon-gamma inducible Protein 10 (IP10) Biomarker Activity (AID 2283068); conditions: primary human keratinocytes with fibroblasts; actives raise or lower the signal
Procedure, shortened: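 ELISA read-out of IP-10 after 24 h chemical dosing of human skin primary co-culture (keratinocytes, foreskin fibroblasts). Gain or loss of signal relative to DMSO, bidirectional curve fit.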

Measured: AC50

S=C(NC1CCCCC1)NC1CCCCC1
active: [5] 20 µM
inactive: all other assays above

CCO[Si](CCCN=C=O)(OCC)OCC
inactive: all assays above

C=CCOCC(O)CCl (stereo not given)
inactive: all assays above

N#[N+]c1ccc2c(S(=O)(=O)[O-])cccc2c1O
inactive: all assays above

O=C(Nc1ccccc1SSc1ccccc1NC(=O)c1ccccc1)c1ccccc1
active: [1] 5.1 µM | [3] 5.22 µM | [5] 5.27 µM | [8] 5.17 µM | [9] 5.16 µM
inactive: all other assays above

O=C(Cl)c1cc(C(=O)Cl)cc(C(=O)Cl)c1
inactive: [11]
active: [1] 7.85 µM | [2] 29.2 µM | [3] 20 µM | [4] 15 µM | [5] 36.3 µM | [6] 20 µM | [7] 31 µM | [8] 26 µM | [9] 17.8 µM | [10] 21.4 µM | [12] 13.6 µM | [13] 26.4 µM | [14] 13.7 µM | [15] 16.1 µM | [16] 31.9 µM | [17] 15.2 µM | [18] 29.8 µM | [19] 30.8 µM | [20] 35 µM

CCCCCCCCc1ccc(Nc2ccc(CCCCCCCC)cc2)cc1
active: [1] 14.9 µM
inactive: all other assays above

O=c1c2ccccc2oc2ccccc12
active: [6] 2.7 µM
inactive: all other assays above

CC1OC1C1CCC2(C)OC2C1 (stereo not given)
active: [10] 11.4 µM
inactive: all other assays above

Reference: PubChem BioAssay (EPA / NIEHS)
